Compound activity (PubChem BioAssay)
This is one part of a sample in which hits are shown more often than they occur.
IL-1B inflam inh: inflammasome signaling inhibition, IL-1 beta readout; THP-1 LPS/ATP IL-1B secretion, AlphaLISA, 16 h; active compounds read low; 4.7% of 360,000 active; AID 743279; activity change, % at 57.5 µM; in the data active = activity change below about -50%; inconclusive = mostly about -30% to -49%
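Secreted IL-1B measured by AlphaLISA bead assay after 16 h compound exposure of THP-1 cells; compounds (final up to 57.5 uM) added 1 h before LPS (250 ng/mL) and ATP (1.25 mM) stimulation; lower signal means less secretion.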
HT1080-NT tox: kills 2HG-producing HT-1080-NT fibrosarcoma cells | AID 686970 | HT-1080-NT fibrosarcoma viability, CellTiter-Glo ATP luminescence, 48 h | 1.6% of 360,000 active | Potency, µM (highest dose often 46.1 µM), without a hit: top-dose activity, negative = less viability, most hits filed as cytotoxic;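 note: NT is the 2HG producing partner of a matched IDH1 knockdown line; potency is the fitted concentration of half-maximal effect; 0% = DMSO-treated cells and -100% = media-only wells without cells; nearly all actives have a fitted effect of over 55% in size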
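Viability of the 2HG-overproducing fibrosarcoma line after 48 hours of compound exposure at 37 degrees C was determined by luminescence with CellTiter-Glo, and concentration-effect curves were then fitted and categorized.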
DT40 TDP1 CPT: DT40-hTDP1 cell growth loss with CPT; chicken DT40 Tdp1-/-;hTDP1 cells + 20 nM CPT, ATP luminescence, 48 h; Potency, µM (highest dose often 46.2 µM), without a hit: at the top dose activity change, negative = growth inhibition, hits mostly inhibitors; 12% of 420,000 active; AID 686979; note: potency is the fitted concentration of half-maximal effect; nearly all actives have a fitted effect of over 55% in size
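Chicken DT40 Tdp1-/- cells stably complemented with human TDP1 were seeded at 400 cells/well in medium containing 20 nM camptothecin, exposed to pin-transferred compounds, and grown at 37 °C for at least 48 hr. Viability was read as ATP luminescence.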
TDP1 cell noCPT: qHTS for Inhibitors of human tyrosyl-DNA phosphodiesterase 1 (TDP1): qHTS in cells in absence of CPT | 15% of 420,000 active | Potency, µM (series often up to 46.2 µM), inactives show at the highest dose activity change, negative = growth inhibition, actives largely listed as inhibitors | DT40 Tdp1-/- hTDP1 cells, no CPT, ATP luminescence, 48 h | AID 686978, 2013; note: potency is the fitted concentration of half-maximal effect; nearly all actives have a fitted effect of over 55% in size
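A cellular qHTS used chicken DT40 cells lacking endogenous Tdp1 but carrying stably transfected human TDP1. Compounds were applied without camptothecin, and cell growth kinetics were judged by ATP-dependent luminescence after ≥48 hr.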
12-LOX inh: blocks human arachidonate 12S-lipoxygenase. P18054. purified 12hLO, xylenol orange hydroperoxide absorbance. Potency, µM (highest dose often 108 µM), without a hit: at the top dose activity change, negative = inhibition, most hits filed as inhibitors. 1.1% of 580,000 active. AID 1671190; note: potency is the fitted concentration of half-maximal effect
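Hydroperoxide product was detected by ferrous iron/xylenol orange as the 573 to 405 nm absorbance ratio. Arachidonic acid at 40 uM (final) was turned over for 30 min at room temperature by 150 nM human 12hLO, pH 7.0 Hepes buffer, after 15 min compound preincubation.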
HT1080 IDH1KD tx: kills HT-1080 cells with IDH1 knockdown. HT-1080 IDH1 knockdown viability, ATP luminescence, 48 h. Potency, µM (titrated, usually from 46.1 µM), for the others: at the highest dose activity, negative = toxicity, hits mostly cytotoxic. 2% of 360,000 active;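 note: potency is the fitted concentration of half-maximal effect; 0% = DMSO wells and -100% = cell-free medium wells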
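Using the IDH1-knockdown HT-1080 line run in the same batch and compound series as the NT line, viability after 48 h at 37 °C was determined by CellTiter-Glo luminescence and expressed as % activity.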
Numbers without * were called inactive; ? = inconclusive; . = no result given; ! = repeats disagree; [ ] = remark or other dose. Unless noted, calls come from the whole dose curve; as a rule, active = well fitted curve in the direction sought with a large enough effect; inconclusive = small, poorly fitted or top-dose-only effect, or another doubt; inactive = no such curve, though single readings can be large; an effect the other way counts as inactive or inconclusive. Unless noted, % is set by controls: 0 for no effect and ±100 for the full control effect.

SMILES	IL-1B inflam inh	HT1080-NT tox	DT40 TDP1 CPT	TDP1 cell noCPT	12-LOX inh	HT1080 IDH1KD tx
COc1ccc(CCNC(=O)C(=O)NCC2OCCN2S(=O)(=O)c2ccc(Br)cc2)cc1OC (configuration not stated)	0	0%	3%	7%	18%	-4%
CCOc1ncccc1C(=O)Nc1ccc(OC)c(S(=O)(=O)N2CCCCC2)c1	0	10%	?	?	6%	4%
Cc1ccc(C(=O)NNC(=O)CSc2nnc3c(n2)[nH]c2ccc(C)cc23)cc1	31	-1%	?	18µM*	.	18%
CC(=O)Nc1ccc(NC(=O)c2ccc(-n3c(C)ccc3C)cc2)cc1	-68*	-3%	?	16µM*	4%	-9%
COc1cc2c(cc1OC)CN(C(=O)CN1CCN(S(=O)(=O)c3ccc(C)c(C)c3)CC1)CC2	-14	-12%	23µM*	13µM*	?	-20%
N#Cc1ccccc1OCC(=O)Nc1ccc2c(c1)OCO2	?	16%	-4%	-21%	8%	24%
CCN1CCN(CCCOc2ccc(-c3ccccc3)cc2)CC1	-56*	?	?	?	-5%	?
COCCC(=O)N1C[C@@H]2CCCN3CCC[C@@H]([C@H]23)[C@H]1CCCC(=O)Nc1ccccc1	.	.	.	.	11%	.
Nc1nc2c(c(=O)[nH]1)CCN(C(=O)Cc1c[nH]c3ccccc13)C2	.	.	.	.	6%	.
CC[C@]12c3[nH]c4cc(-c5ccco5)ccc4c3CCN1C(=O)[C@@H](CC(=O)NCCCN(C)C)C[C@@H]2C(=O)N1CCN(C(=O)c2ccco2)CC1	11	6%	-4%	-25%	?	5%
COc1cc(C=c2c3ccccc3n3c2cc(-c2ccccc2)[n+]3C)cc(OC)c1OC	-26	-15%	5.2µM*	4.6µM*	?	?
Cc1csc(SCC(=O)c2cc(C)n(Cc3cccs3)c2C)n1	-1	-10%	18µM*	-78%	16%	?
CC1(c2cccc(Br)c2)NC(=O)N(CC(=O)Nc2ccc(N3CCCCC3)cc2)C1=O (configuration not stated)	-9	-26%	?	13µM*	-28%	?
COc1ccc(-c2nc(-c3ccc(O)cc3O)cs2)cc1OC	-67*	?	?	?	13%	?
O=C1N[C@@H]2CCN(S(=O)(=O)c3ccc(Cl)cc3)[C@@H]2C(=O)N1c1ccccc1	.	.	.	.	1%[176 µM]	.
N#Cc1cccc(C(=O)N2CCN(C(=O)c3nnn4c3COC(c3ccccc3)C4)CC2)c1 (configuration not stated)	.	.	.	.	29%	.
O=[N+]([O-])c1ccc(N2CCN(C(=S)NCc3ccc(Cl)cc3)CC2)cc1	.	?	5.8µM*	3.7µM*	-20%	?
COc1cc2c(cc1OC)CN(C(=O)c1cc(S(=O)(=O)N3CCOCC3)ccc1Cl)CC2	-22	0%	?	21µM*	0%	-2%
CSCCC(NC(=O)c1ccccc1Br)C(=O)Nc1cc(Cl)cc(Cl)c1 (configuration not stated)	.	.	.	.	0%	.
C[C@H](CO)N1C[C@H](C)[C@@H](CN(C)Cc2ccc(-c3ccccc3)cc2)Oc2ncc(C#C[C@@H](C)O)cc2C1=O	-21	-23%	?	?	17%	-23%
CCc1ccc(Nc2nc3ccccc3c3nnc(C)n23)cc1	.	.	8.2µM*	10µM*	?	.
